HCMV inh: blocks human cytomegalovirus replication. activity change, negative = inhibition, % at 57.5 µM. hit rate 4.5% among 410,000. HFF cells, HCMV-luciferase reporter, 72 h; hits give low values; in the data active = activity change below about -60%; inconclusive = no clear call, values can overlap the other calls; inactive = above about -39%
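HFF cells seeded 16 h at 37C, treated with compounds, infected with luciferase-reporter HCMV at MOI 1 PFU/cell; luciferase read at 72 h post infection, normalized to buffer-only and Salinomycin controls.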
Vaccinia mCherry: vaccinia inhibition (mCherry reporter); Vaccinia virus mCherry reporter infection, fluorescence; Potency, µM (series often up to 36.5 µM), most hits filed as inhibitors; hit rate 0.63% among 310,000; AID 720579; calls by dose curve; tested in A549 cells; note: nearly all actives have a fitted effect of over 35% in size
Vaccinia Venus: vaccinia inhibition (Venus reporter) | Potency, µM (highest dose often 36.5 µM), hits mostly inhibitors | Vaccinia virus Venus reporter expression, fluorescence | hit rate 0.46% among 330,000 | AID 720580; calls by dose curve; tested in A549 cells; note: nearly all actives have a fitted effect of over 30% in size
MARV entry inh: inhibitors of Marburg virus binding or cell entry; Marburg virus pseudotyped entry inhibition, cell reporter; Potency, µM (titrated, usually from 37.8 µM), usual class: inhibitors; hit rate 1.8% among 300,000; AID 540276; calls by dose curve; tested in HEK293 cells
LASV entry inh: blocks Lassa virus binding to or entry into cells. Lassa virus pseudotype entry inhibition, cell reporter. AID 540256. hit rate 1.2% among 300,000. Potency, µM (series often up to 37.9 µM), hits mostly inhibitors; calls by dose curve; tested in HEK293 cells; note: nearly all actives have a fitted effect of over 50% in size
HCV inh: HCV inhibition | Huh7.5.1 HCVcc-Cre infection, luciferase reporter, 44 h | Potency, µM (highest dose often 41.8 µM), actives largely listed as inhibitors | hit rate 3.4% among 340,000 | AID 651820; active = well fitted inhibition curve with a large enough effect; inconclusive = small, poorly fitted or top-dose-only effect, or another doubt; inactive = no such curve, though single readings can be large or run the other way
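Whole-lifecycle infectious HCVcc-Cre system; cells 1,000/well, compound then virus (~0.5 moi) added 4 h after plating, 44 h culture. Luciferase read 15 sec following 15 min substrate incubation, room temp.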
Numbers stand for hits; - = inactive; ? = inconclusive; . = no result shown; [ ] = another dose, or the depositor's remark. Hits are enriched below; roughly 7.8% of the tested compounds scored in any of these assays.

SMILES	HCMV inh	Vaccinia mCherry	Vaccinia Venus	MARV entry inh	LASV entry inh	HCV inh
CCOc1ccc2nc(N(CCCN(C)C)C(=O)c3ccc(S(=O)(=O)N4CCCC4)cc3)sc2c1	-	.	.	.	.	-
CC1CCC(NC(=O)c2ccc3c(c2)N(Cc2cccc(Cl)c2)C(=O)c2ccccc2S3(=O)=O)CC1 (stereo unspecified)	?	-	-	.	-	.
Cc1ccc2oc(-c3ccc(NC(=O)c4ccc5c(c4)OCO5)cc3)nc2c1	-	.	.	-	-	?
C[C@H](O)[C@@H]1C(=O)N2CCc3c([nH]c4ccccc34)[C@@H]2C[C@@H]1N(C)C(=O)Nc1cc(Cl)cc(Cl)c1	-	13µM	?	.	.	.
Cc1sc2ncnc(N/N=C/c3cccc(O)c3)c2c1C	?	-	-	3.16µM	-	?
COc1cc(-c2cnc3ccccc3c2)cc2c1OCCN(C(=O)CCn1nc(C)cc1C)C2	.	-	-	.	.	.
CCOC(=O)N1CCN(S(=O)(=O)c2ccc(C(=O)NNc3nc4ccc(Cl)cc4s3)cc2)CC1	.	?	?	18.4µM	?	7.08µM
COc1cccc(-c2cc3c(Nc4cccc(NS(C)(=O)=O)c4)nccc3n2C)c1	-	.	.	.	.	.
CC(NC(=O)c1ccc([N+](=O)[O-])cc1Cl)C1CC2CCC1C2 (stereo unspecified)	-	-	-	-	-	-
COc1ccc(-n2c(SCC(=O)NCc3cccs3)nc3[nH]ncc3c2=O)cc1	-	-	-	.	.	-
OC(CN1CCOCC1)Cn1cnc2ccccc21 (stereo unspecified)	-	-	-	?	-	-
Cc1nn2c(c1-c1ccc(Cl)cc1)N=C(c1ccco1)CC2c1ccccc1 (stereo unspecified)	?	?	-	?	?	2.5µM
O=S1(=O)CCOC[C@H](c2ccccc2)N1Cc1ccccc1	-	?	-	.	.	-
Cc1c(C(=O)NCc2cccnc2)sc2nc(-c3ccc(F)cc3)cn12	-	?	?	.	.	11µM
Nc1nccc(C#Cc2cncnc2Nc2ccc(OCc3cccc(F)c3)c(Cl)c2)n1	.	.	.	.	18µM	.
CC(=O)OC1CC2(O)C3CCC4CC(O)CCC4(C)C3CCC2(C)C1C1=CC(=O)OC1 (stereo unspecified)	-97	35µM	?	?	?	?
CS(=O)(=O)Nc1cccc(C2=NN(C(=O)CCC(=O)O)C(c3cccs3)C2)c1 (stereo unspecified)	-	.	.	.	.	-
C#CC(=O)N(c1ccc(OC)c(OC)c1)C(C(=O)NC1CCCC1)c1cccs1 (stereo unspecified)	-99	?	?	3.5µM	7.9µM	0.32µM
Cc1ccc(NC(=O)c2ccc(NCc3ccc(F)cc3)nc2)cc1	-105	-	-	-	-	-
CSC(N)=NCCCC(N)C(=O)O (stereo unspecified)	.	-	-	.	.	.
COc1ccc2c(c1)-c1c(sn(-c3ccc(OC)c(OC)c3)c1=S)C(C)(C)N2	-	-	-	?	?	2.5µM
COc1ccc(CNC(=O)CN(C)c2nn3c(=O)cc(C)nc3s2)cc1	-	-	-	-	-	.
O[C@H]1C[C@H](c2ccccc2)N(Cc2cccs2)C[C@@H]1n1cc(-c2ccc(F)cc2)nn1	-64	?	?	.	.	.
CC(=O)Nc1ccccc1-c1nc(CNC(=O)c2ccc(-c3ccccc3F)cc2)c(C)o1	.	-	-	.	.	.
COCCCN1C(=O)C(=O)/C(=C(/O)c2ccc(OC)cc2)C1c1cccc(OC)c1 (stereo unspecified)	-102	.	-	-	-	-
SMILES	HCMV inh	Vaccinia mCherry	Vaccinia Venus	MARV entry inh	LASV entry inh	HCV inh
COc1ccc(OCCSc2nnc(CCNC(=O)c3ccc(Cl)c(Cl)c3)n2C)cc1	-	.	.	-	-	-
Cc1ccc2nc3c(c(Nc4ccc(C)c(C)c4)c2c1)CCC3	?	?	-	.	?	.
CCOC(=O)c1ccccc1NC(=O)Cn1c(=O)n(CCC(=O)NCc2ccccc2OC)c(=O)c2ccccc21	-	-	-	?	-	.
C=CC1=C2C=C(C3CC3)N(CCOC)C=C2C(=O)C(C)(OC(=O)c2ccco2)C1=O (stereo unspecified)	.	.	.	-	.	.
CCn1cc(CNC(=O)c2ccc3nc(Cc4ccccc4F)oc3c2)cn1	-	-	-	-	-	11.2µM
COc1ccc2c(c1)c(=O)c(C(=O)c1ccc(F)cc1)cn2CC(=O)Nc1ccc2c(c1)OCO2	-	-	-	-	-	.
COc1cc(Cl)c(C)cc1NC(=O)Cn1ncc2c(=O)oc3ccccc3c21	-	-	-	-	-	.
CCOc1ccc2nc(NC3=NC(C)(C)C=C(C)N3)nc(C)c2c1	-	.	.	?	-	?
COc1ccc(Nc2cc3c(cn2)cc(-c2cccc(C(F)(F)F)c2)n3C)cc1	-	.	.	.	.	.
COC(=O)C1=CN(c2ccc(C(C)(C)C)cc2)C(N)=C(C#N)C1c1cccc2ccccc12 (stereo unspecified)	?	8.9µM	-	.	.	.
Cc1ccc(OCc2ccc(Br)cc2)c([N+](=O)[O-])n1	-	.	.	.	.	.
CCOc1ccc(NC(=O)c2cc(S(=O)(=O)N3CCC(C)CC3)cn2C)cc1	-	-	-	.	-	.
CCOC(=O)C1=C(C)N=C2c3ccccc3C(=O)C2C1c1ccc(Cl)cc1 (stereo unspecified)	-80	-	-	?	?	16µM
COc1ccc(CNc2ncnc3c2c(-c2ccccc2)cn3-c2cccc(C)c2)cc1	?	-	-	.	-	.
COc1ccc(-c2cn(-c3ccc(C)c(Cl)c3)c(=S)[nH]2)cc1OC	-66	?	-	?	-	?
CC(C)C1CCN(C(=O)C2CCC(=O)N(CCc3ccc(Cl)cc3)C2)CC1 (stereo unspecified)	-64	-	-	-	-	?
N#Cc1cccc2c1-c1ccccc1/C2=N/NC(N)=S	.	?	?	?	?	12.6µM
CCCc1ccc(OCc2ccc(C(=O)Nc3ccccc3C(=O)OC)o2)cc1	-	-	-	-	?	.
O=C(CSc1nc2c([nH]c3ccccc32)c(=O)n1-c1ccccc1)Nc1ccc2c(c1)OCCO2	-	-	-	.	-	.
CCc1cc(C(=O)NNC(=S)NC(C)c2ccccc2)cs1 (stereo unspecified)	-73	.	.	-	-	-
COC(=O)c1ccccc1COc1cccn2c(N(C)CC3CC3)c(C)nc12	-99	-	-	.	.	.
O=C(COC(=O)c1cc(S(=O)(=O)N2CCCCC2)ccc1N1CCOCC1)c1ccc(Cl)cc1	-	-	-	?	?	?
COc1ccc(C2(C(=O)c3ccccc3)C(=O)c3ccccc3C2=O)cc1	.	.	.	.	.	3.5µM
Cc1cc(C)c(OCC(=O)Nc2cccc(NC(=O)c3ccco3)c2)c(Br)c1	-76	?	-	?	-	?
Cc1cc(N2CCOCC2)ccc1/C=C\[N+](=O)[O-]	-98	?	10µM	?	21µM	?
C=CS(=O)(=O)N(Cc1ccccc1Br)[C@H](CO)CC(C)C	-	?	1.4µM	.	.	-[8.37 µM]
O=C(Nc1ccc(F)c(F)c1)c1oc2ccccc2c1NC(=O)C1CCCO1 (stereo unspecified)	-64.8	-	-	-	-	-

Compound activity as filed in PubChem.
